From PubChem BioAssay AID687020 (Broad Institute, 2013)
Out of some 1,400 compounds screened, about 100 (7.1%) were called active. A selection follows. Potency and affinity values are given separately. A number with no mark means an inactive call. No rule for the calls is given here.

Assay: Vero cell toxicity, dose response, cytotoxicity control, plate reader, cherry-pick samples (AID 687020);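 also: compounds incubated with cells for three days before luminescence read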
Details: Vero cells toxicity; series mostly up to 19.5 µM; activity change, negative = toxicity: at the top concentration

Row | Structure (SMILES) | activity change, negative = toxicity [%]
1 | COc1ccccc1N(CC(=O)N1CCCC1)S(=O)(=O)c1ccc(C)cc1 | -2.96
2 | CCS(=O)(=O)Nc1ccc(C(=O)NCCSc2ccccc2)cc1 | -8.4
3 | COc1ccc(C(=O)N2CCN(C3CCCCC3)CC2)cc1OC | -10.2
4 | COc1ccc(OC)c(-c2cc(C(=O)NC3CCCC3)c3ccccc3n2)c1 | -9.23
5 | COc1ccc(-c2nc(NCCCN(C)C)c3ccccc3n2)cc1 | -20.6
6 | Cc1cc(N2CCN(C)CC2)n2nc(-c3ccc(Cl)cc3)nc2n1 | -1.64
7 | COc1ccc2nc(NN=Cc3cccc(C)n3)cc(C)c2c1 | -10.1
8 | C[C@@H]1CN([C@H](C)CO)C(=O)c2cc(NC(=O)c3ccccc3)ccc2O[C@@H](C)CCCCO[C@@H]1CN(C)Cc1ccc(C(=O)O)cc1 | -0.937
9 | C[C@@H]1CCCCO[C@@H](CN(C)Cc2ccc(C(=O)O)cc2)[C@H](C)CN([C@H](C)CO)C(=O)c2cc(NC(=O)c3ccccc3)ccc2O1 | -7.9
10 | Cc1ccc(CN(C)c2ccc(S(=O)(=O)N3CCCC3)cn2)cc1 | -3.39
11 | COc1ccc(C(=O)NCCOc2cccc(Oc3ccccc3)c2)cc1OC | -17.2
12 | COc1cc(C(=O)NCc2cccc(Cl)c2)ccc1OCC(=O)N1CCOCC1 | 2.08
13 | O=C(C[C@@H]1CC[C@@H]2[C@H](COC[C@H](O)CN2Cc2cccc(Cl)c2)O1)N1CCOCC1 | -2.6
14 | COC(=O)C1=C(C)N(Cc2cccc(C(F)(F)F)c2)C(=NCC2CC2)NC1c1ccc(F)cc1 (stereo unspecified) | -0.751
15 | C[C@@H]1CN([C@@H](C)CO)C(=O)c2cc(NS(=O)(=O)c3ccc(F)cc3)ccc2O[C@@H](C)CCCCO[C@@H]1CN(C)C(=O)CCCN(C)C | -2.95
16 | CCOC(=O)Nc1ccc(N2CCOCC2)c(S(=O)(=O)N2CCOCC2)c1 | -7.3
17 | CCCCN1C[C@H](Cc2ccccc2)[C@@H](CC(=O)Nc2ccccc2)C1=O | -6.93
18 | O=C(CC1NCCN(Cc2ccccc2)C1=O)Nc1ccccc1 (stereo unspecified) | -3.62
19 | Cc1ccc(S(=O)(=O)N(c2nc(NC(C)C)nc(NC(C)C)n2)n2cnnc2)cc1 | -22
20 | C=CCOc1ccccc1OCC(O)CNC(C)C (stereo unspecified) | 4.09
21 | N#C[C@@H]1[C@H](c2ccc(C#Cc3ccccc3F)cc2)[C@H](CO)N1C(=O)C1CCC1 | -7.04
22 | CC(C)CCn1c2ccccc2c2cc(CC(N)=O)ccc21 | -9.09
23 | CC1(Cc2cccc(F)c2)C(=O)Nc2ccc(-c3cccnc3)cc21 (stereo unspecified) | 2.56
24 | COc1cc(OC)cc(C(=O)Nc2ccc3nc4n(c(=O)c3c2)CCCC4)c1 | -1.48
25 | O=C(Nc1ccc2nc3n(c(=O)c2c1)CCCC3)c1ccccc1F | -0.515
26 | CC(C)(C)c1ccc(C(=O)Nc2ccc3c(c2)C(=O)NC3=O)cc1 | -3.44
